Experimental findings from PubChem BioAssay (NCATS) are described below.

Inconclusive results are not listed. Activity calls are given as the source filed them. Unless noted, calls come from the whole dose curve; as a rule, active = well fitted curve in the direction sought with a large enough effect; inconclusive = small, poorly fitted or top-dose-only effect, or another doubt; inactive = no such curve, though single readings can be large; an effect the other way counts as inactive or inconclusive.

Assay [1] in a line: Confirmation and Secondary Assay for Modulators of Hemoglobin Beta Chain Splicing at IVS2 654 locus (AID 910).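 Note: HeLa cells stably carrying EGFP split by mutant beta-globin IVS2-654 intron; per-well total GFP intensity by laser scanning cytometry after 2-day treatment; % of control where 0% means no effect.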 In short, it runs like this:
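Readout: per-well total peak green fluorescence (488 nm ex, 500–520 nm em) from objects 5–250 µm, reflecting correct splicing of an EGFP-654 reporter. Compounds were applied for 2 days at 37 °C to overnight-plated HeLa EGFP-654 cells; controls were DMSO and 500 nM IVS2-654 PNA.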

A short description of assay [2]: Confirmation and Secondary Assay for Modulators of Hemoglobin Beta Chain Splicing at IVS2 705 locus (AID 930).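 Note: HeLa cells stably expressing the EGFP-705 splicing reporter; GFP fluorescence per well restored by corrected splicing of the IVS2-705 intron in EGFP; % of control where 0% means no effect.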 The method in brief:
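HeLa EGFP-705 reporter; 500 cells/well, o/n 37C 5% CO2; cpd 2 d; 488 ex/500-520 em laser scan; total peak GFP intensity/well. Ref: 500 nM […] antisense PNA.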

A short description of assay [3]: qHTS Assay for Lipid Storage Modulators (AID 1519; calls by dose curve; for activity change, negative = inhibition: % is set by controls: 0 for no effect and ±100 for the full control effect). To be noted: Drosophila S3 cells, BODIPY lipid droplet/cell ratio, laser cytometry, cells loaded with oleic acid. The method in brief: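 Cells seeded at 5,000 per well were treated with compounds over a concentration series and loaded with oleic acid (400 uM, as added). Lipid droplet fluorescence (488 nm excitation, 500-530 nm channel) was read by laser-scanning cytometry and normalized to 20 uM Triacsin C.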

Assay [4] deals with Furin (Homo sapiens) (UniProt P09958). Briefly: Furin counterscreen qHTS for Zika virus inhibitors (AID 1347149).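 Note: purified recombinant full-length human furin enzyme at 5 nM; fluorescence gain from furin cutting a BOC-RVRR-AMC peptide substrate over 15 min; top concentration of the series differs between compounds; plate controls were no-inhibitor control for no effect and no-enzyme control for full effect; nearly all actives have a fitted effect of over 70% in size.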 In short, it runs like this: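 Fluorogenic cleavage of BOC-RVRR-AMC (2 microM final, Km ~15 µM) was monitored (ex 340, em 450 nm) at 37C after 15 min RT preincubation of 5 nM furin with compounds in HEPES pH 7.0 buffer with CaCl2 and Triton X-100. Percent inhibition was fitted to a 4-parameter Hill curve.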

Assay [5] is described as follows: Confirmatory screen GU Rhodamine qHTS for Zika virus inhibitors qHTS (AID 1347157). Note: potency is the fitted concentration of half-maximal effect; nearly all actives have a fitted effect of over 70% in size. The method in brief:
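A qHTS format was used, with compound concentrations ranging up to 114 microM. Each compound was preincubated with 25 nM NS2B-NS3 protease, and the substrate was then added at 1.5 microM. Curves were fitted with a 4-parameter Hill model.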

The nature of assay [6]: ZIKV-mCherry secondary qHTS for Zika virus inhibitors (AID 1347158). Note: top concentration of the series differs between compounds. In short, it runs like this:
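Vero cells, 5,000/well, plated overnight at 37 °C, then compound added and infected with recombinant ZIKV-mCherry at MOI 1 for 48-72 h. PFA-fixed, Hoechst nuclear stain, high-content imaging; cells with mCherry intensity above 450 RFU scored infected, reported as percent infection.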

Assay [7] deals with Zika virus NS2B-NS3 protease (linked construct). Briefly: Primary screen NINDS Rhodamine qHTS for Zika virus inhibitors (AID 1347160). Note: potency is the fitted concentration of half-maximal effect; nearly all actives have a fitted effect of over 55% in size. In short, it runs like this:
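In 10 mM Tris-HCl pH 8.0 containing 0.01% Tween 20, linked NS2B-NS3 protease (25 nM final) is exposed to test compounds for 15 min. Cleavage of 1.5 microM Rhodamine110 substrate is tracked by fluorescence over 15 min.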

A short description of assay [8]: Confirmatory screen NINDS Rhodamine qHTS for Zika virus inhibitors (AID 1347161). Note: potency is the fitted concentration of half-maximal effect; nearly all actives have a fitted effect of over 60% in size. The method in brief: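 Each compound, titrated, sat 15 min with 25 nM linked protease before 1.5 microM Rhodamine110 substrate went in. Fluorescence gain over the next 15 min, in pH 8.0 Tris with Tween 20, gave Hill-fitted curves.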
The test system of assay [9] is Zika virus NS2B-NS3 protease (linked). In words: 384 well plate NINDS AMC confirmatory qHTS for Zika virus inhibitors (AID 1347163). Note: potency is the fitted concentration of half-maximal effect; nearly all actives have a fitted effect of over 50% in size. In short, it runs like this: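 Linked protease 5/30/60 nM final; cpds up to 1 mM final, ~15 min preinc. Substrate Ac-VKTGKR-AMC 30 microM final. RT, dark, 25 min; FI ex 355/em 460; normalized to no-enzyme/no-inhibitor ctrls.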
The test system of assay [10] is Zika virus NS2B-NS3 protease (linked construct). Briefly: 384 well plate NINDS Rhodamine confirmatory qHTS for Zika virus inhibitors (AID 1347164).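 Note: fluorescence from protease cleavage of Ac-LKRR-rhodamine 110 substrate; potency is the fitted concentration of half-maximal effect; nearly all actives have a fitted effect of over 65% in size.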 The method in brief: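 Enzyme (final 5/30/60 nM) + cpd (DMSO), ~15 min; add Ac-LKRR-Rd 10 microM final; 25 min RT, dark; FI ex 485/em 538; normalized to no-enzyme, no-inhibitor ctrls; aprotinin intraplate ctrl.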
Assay [11] in a line: OV-KATE Cancer Cell Toxicity qHTS against the NCATS CANVASS Library (AID 1347345). Note: % is set by controls: 0 for no effect and ±100 for the full control effect. In short, it runs like this:
(§1)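 Toxicity is measured over 72 h of compound exposure at 37 degrees C under 5% CO2. Each well holds 1000 cells, pre-incubated for 4 hours before dosing across an 11-point range. CellTiter-Glo luminescence gives viability.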

Assay [12] in a line: HPAF-II Cancer Cell Toxicity qHTS against the NCATS CANVASS Library (AID 1347346). Note: % is set by controls: 0 for no effect and ±100 for the full control effect; nearly all actives have a fitted effect of over 55% in size. The method in brief: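 HPAF-II cells were seeded at 1000 cells/well, allowed to settle for 4 h at 37 degrees C, then exposed to compounds in an 11-point series for 72 h. Viability was read by CellTiter-Glo luminescence.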
The nature of assay [13]: OV-SAHO Cancer Cell Toxicity qHTS against the NCATS CANVASS Library (AID 1347348). Note: % is set by controls: 0 for no effect and ±100 for the full control effect; nearly all actives have a fitted effect of over 55% in size. In short, it runs like this:
as §1

Assay [14] in a line: Panc-1005 Cancer Cell Toxicity qHTS against the NCATS CANVASS Library (AID 1347349). Note: potency is the fitted concentration of half-maximal effect; nearly all actives have a fitted effect of over 60% in size. In short, it runs like this:
as §1

The nature of assay [15]: A2780 Cisplatin Sensitive Ovarian Cancer Cell Toxicity qHTS against the NCATS CANVASS Library (AID 1347353). Note: % is set by controls: 0 for no effect and ±100 for the full control effect; nearly all actives have a fitted effect of over 60% in size. In short, it runs like this: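 A2780 cisplatin-sensitive cells (750 per well) were seeded, left 4 h at 37 °C, then pin-dosed in an 11-point series. After 72 h at 37 °C/5% CO2, viability was measured as ATPLite luminescence.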
Assay [16] can be described thus: UWB1.289-WTBRCA1 Cancer Cell Toxicity qHTS against the NCATS CANVASS Library (AID 1347354). Note: % is set by controls: 0 for no effect and ±100 for the full control effect. The method in brief:
(§2)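 Cells were seeded at 1000 per well and allowed to settle 4 hours at 37 degrees C before pin transfer of compounds as an 11-point series. Viability was read by CellTiter-Glo luminescence after 72 hours' exposure.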

Assay [17] is described as follows: HEK-293 Cancer Cell Toxicity qHTS against the NCATS CANVASS Library (AID 1347355). Note: % is set by controls: 0 for no effect and ±100 for the full control effect; nearly all actives have a fitted effect of over 65% in size. In short, it runs like this:
as §2

Assay [18] can be described thus: HPAF-II 24hr Apoptosis Induction qHTS against the NCATS CANVASS Library (AID 1347356). Note: 0% is about no effect. The method in brief: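 HPAF-II cells (500/well) in DMEM + 10% FBS were treated with an 11-point compound series for 24 hours at 37 degrees C. Caspase-3/7 activity was then read by Caspase-Glo DEVD luminescence after 15 min.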
Assay [19] is described as follows: HPAF-II 12hr Apoptosis Induction qHTS against the NCATS CANVASS Library (AID 1347358). Note: 0% is about no effect. The method in brief:
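HPAF-II cells (500/well, DMEM + 10% FBS) were exposed to compounds for 12 hours at 37 degrees C. Caspase-3/7 activity was then read by Caspase-Glo 3/7 luminescence after 15 min at room temperature.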

The nature of assay [20]: HEK293 24hr Apoptosis Induction qHTS against the NCATS CANVASS Library (AID 1347359). Note: 0% is about no effect. The method in brief:
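Caspase-3/7 activation measured as luminescence from the DEVD-based Caspase-Glo reagent, 15 min at room temperature, following 24-hour compound treatment of HEK293 cells.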

A short description of assay [21]: HPAF-II 18hr Apoptosis Induction qHTS against the NCATS CANVASS Library (AID 1347360). Note: 0% is about no effect. In short, it runs like this: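 Seed HPAF-II cells at 500/well in DMEM + 10% FBS, pin-transfer compounds, incubate 18 hours at 37 degrees C/5% CO2, add Caspase-Glo 3/7 reagent, wait 15 min, read luminescence.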

Furin (Homo sapiens), sequence (P09958 whole entry, looked up): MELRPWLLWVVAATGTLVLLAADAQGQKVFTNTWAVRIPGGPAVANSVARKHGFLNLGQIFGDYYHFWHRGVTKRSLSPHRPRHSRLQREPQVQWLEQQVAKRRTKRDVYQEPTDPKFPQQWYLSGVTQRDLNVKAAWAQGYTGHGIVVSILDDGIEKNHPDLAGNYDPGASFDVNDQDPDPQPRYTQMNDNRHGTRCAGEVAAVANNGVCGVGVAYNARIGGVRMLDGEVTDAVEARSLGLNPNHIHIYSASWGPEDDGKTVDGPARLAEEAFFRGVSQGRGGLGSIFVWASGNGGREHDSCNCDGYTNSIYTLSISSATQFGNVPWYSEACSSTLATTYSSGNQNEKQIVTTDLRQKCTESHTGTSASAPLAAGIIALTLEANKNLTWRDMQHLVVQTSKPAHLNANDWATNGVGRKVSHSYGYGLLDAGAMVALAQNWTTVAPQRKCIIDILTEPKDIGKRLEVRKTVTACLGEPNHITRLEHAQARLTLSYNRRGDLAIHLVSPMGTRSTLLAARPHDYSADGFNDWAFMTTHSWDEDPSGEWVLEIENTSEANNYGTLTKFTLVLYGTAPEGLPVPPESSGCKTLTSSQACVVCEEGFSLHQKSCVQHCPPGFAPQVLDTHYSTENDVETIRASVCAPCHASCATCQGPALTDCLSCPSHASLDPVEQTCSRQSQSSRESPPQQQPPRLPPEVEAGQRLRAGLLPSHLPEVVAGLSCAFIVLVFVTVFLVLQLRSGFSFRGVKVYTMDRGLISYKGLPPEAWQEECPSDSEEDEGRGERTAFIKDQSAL

`O=C(OC1Cc2c(O)cc(O)cc2OC1c1cc(O)c(O)c(O)c1)c1cc(O)c(O)c(O)c1` (stereo not drawn): the outcome in [1], in assay [2] and in assay [18] was inactive. The activity change, negative = inhibition in [3] (at 57.5 µM (top of the series)) is 7.9% (inactive). The figures for the max response in [3] (measured here: cell count channel max response) and in [3] (measured here: lipid channel max response) were 1.63% and 13.6%, respectively. Moreover, the Potency result in [4], in assay [6], in [11], in assay [12], in assay [13] and in [15] was “inactive” in each case. In addition, the Potency result in assay [16], in assay [17], in assay [19], in [20] and in assay [21] was “inactive” throughout. The Potency in assay [5] is 7.94 µM (active); in [7], 1.56 µM (active); in assay [8] it was 7.94 µM (active); in assay [9] it was 15.8 µM (active); in [10] it was 89.1 µM (active); in assay [14], 18.8 µM (active).
